# High-throughput results deposited in PubChem BioAssay by National Center for Advancing Translational Sciences (NCATS).
# GCN5L2 inh: blocks human GCN5L2 histone acetyltransferase; AID 504327; hit rate 0.21% among 390,000; Q92830; Potency, µM (series often up to 58.9 µM), for inactives: top-dose activity change, negative = inhibition, actives largely listed as inhibitors; GCN5L2 HAT assay, ThioGlo1 CoA-SH fluorescence
#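 GCN5L2 (20nM final) in 50mM HEPES, 0.1mM EDTA pH 7.5, 0.01% Tween-20 was preincubated 15 min at room temperature with compound, then given ThioGlo1 (50uM), H3(1-25) peptide (75uM) and acetyl-CoA (70uM); CoA-thiol fluorescence (Ex340/Em540) was read at 0 and 20 min.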
# VDR inh: inhibitors of human vitamin D receptor; VDR-SRC2-3 peptide fluorescence polarization, 2 h; Potency, µM, inactives show max response, negative = inhibition, most hits filed as inhibitors; hit rate 0.93% among 400,000; AID 504847
#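 Inhibition of the VDR/SRC2-3 peptide interaction is quantified by fluorescence polarization. Compounds (23 nl, pintool) incubate with the reagents for 2 hours at ambient room temperature.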
# PLK1 PBD inh: inhibitors of human PLK1 polo-box domain binding | AID 720504 | P53350 | hit rate 2.8% among 360,000 | Potency, µM, for the others: max response, negative = inhibition, most hits filed as inhibitors | Plk1 PBD binding of FITC phosphopeptide, fluorescence polarization; also: series mostly up to about 57 µM; nearly all actives have a fitted effect of over 65% in size
# Target sequence (P53350 whole entry, looked up, the tested form may be a part): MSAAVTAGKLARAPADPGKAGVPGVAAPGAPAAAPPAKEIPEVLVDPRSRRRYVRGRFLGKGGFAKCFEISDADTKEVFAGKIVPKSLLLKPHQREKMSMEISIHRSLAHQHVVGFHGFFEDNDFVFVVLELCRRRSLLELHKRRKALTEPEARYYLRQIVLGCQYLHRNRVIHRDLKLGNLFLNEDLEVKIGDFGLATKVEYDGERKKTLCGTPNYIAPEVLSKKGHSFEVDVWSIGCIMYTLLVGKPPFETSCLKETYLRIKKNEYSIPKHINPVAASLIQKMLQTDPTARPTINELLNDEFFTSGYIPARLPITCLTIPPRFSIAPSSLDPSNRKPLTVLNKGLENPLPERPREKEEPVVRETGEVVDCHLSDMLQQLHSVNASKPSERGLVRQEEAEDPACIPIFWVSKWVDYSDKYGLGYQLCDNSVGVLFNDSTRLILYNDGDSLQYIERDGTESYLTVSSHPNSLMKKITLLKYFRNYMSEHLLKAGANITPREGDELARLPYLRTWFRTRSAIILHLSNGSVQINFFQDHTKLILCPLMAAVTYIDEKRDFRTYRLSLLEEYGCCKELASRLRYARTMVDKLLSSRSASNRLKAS
# DT40 TDP1 CPT: growth inhibition of DT40 Tdp1-/-;hTDP1 cells with camptothecin (screen for TDP1 inhibitors); Potency, µM (doses to about 46.2 µM), inactives show top-dose activity change, negative = growth inhibition, actives largely listed as inhibitors; AID 686979; hit rate 12% among 420,000; chicken DT40 Tdp1-/-;hTDP1 cells + 20 nM CPT, ATP luminescence, 48 h; also: nearly all actives have a fitted effect of over 55% in size
#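 Chicken DT40 Tdp1-/- cells complemented with human TDP1, 400 cells/well, exposed to compounds plus 20 nM camptothecin for at least 48 h at 37 C; viability read as ATP content by CellTiter-Glo luminescence.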
# DT40 TDP1 no CPT: qHTS for Inhibitors of human tyrosyl-DNA phosphodiesterase 1 (TDP1): qHTS in cells in absence of CPT; DT40 Tdp1-/- hTDP1 cells, no CPT, ATP luminescence, 48 h; Potency, µM (top dose mostly 46.2 µM), for the others: top-dose activity change, negative = growth inhibition, most hits filed as inhibitors; AID 686978, 2013; hit rate 15% among 420,000; also: nearly all actives have a fitted effect of over 55% in size
#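 DT40 Tdp1-/-;hTDP1 cells, no CPT (DMSO vehicle only), 400 cells/well; compounds pin-transferred; ≥48 hr, 37 °C; CellTiter-Glo 30 min RT dark, luminescence read.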
# TDP1 block: inhibitors of human tyrosyl-DNA phosphodiesterase TDP1; Q9NUW8; recombinant TDP1, AlphaScreen DNA substrate cleavage; Potency, µM (doses to about 130 µM), for inactives: at the top dose activity change, negative = inhibition, hits mostly inhibitors; hit rate 0.28% among 350,000; AID 485290; also: nearly all actives have a fitted effect of over 40% in size
#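 Recombinant E. coli-expressed Tdp1 (1 nM) preincubated with compound 15 min at RT, then 5'-biotin/3'-phosphotyrosine-FITC DNA substrate (15 nM) added for 5 min. AlphaScreen beads (10 ug/ml) added, 10 min RT; tyrosine-FITC cleavage read as signal loss.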
# Numbers without * were called inactive; ? = inconclusive; · = no result shown; [ ] = remark or other dose. In the library only some 18% were active in any assay of this set; here they are far more common. Calls follow the shape of the dose curve; as a rule, active = well fitted curve in the direction sought with a large enough effect; inconclusive = small, poorly fitted or top-dose-only effect, or another doubt; inactive = no such curve, though single readings can be large; an effect the other way counts as inactive or inconclusive. % is scaled to controls: 0 for no effect and ±100 for the full control effect; potency is read from the fitted curve at half-maximal effect.
SMILES,GCN5L2 inh,VDR inh,PLK1 PBD inh,DT40 TDP1 CPT,DT40 TDP1 no CPT,TDP1 block
CCCn1c2c(c(=N)c3c1CCC3)CCCC2,2%,-23%,-7%,9.2µM*,5.2µM*,3%
Clc1ccc(CCNc2ncnc3c2nnn3Cc2ccccc2)cc1,-4%,10%,-1%,-22%,?,·
Cc1ccccc1Cn1c(=O)n(CC2CCC(C(=O)N3CCOCC3)CC2)c(=O)c2sccc21 (stereo not drawn),-17%,1%,·,?,?,1%
O=C(CCC(=O)N1CCN(c2cccc(Cl)c2)CC1)c1cccs1,-2%,11%,5%,?,18µM*,-10%
O=C(O)c1cccc(NC(=S)N/N=C/c2cccc(O)c2)c1,-7%,-1%,-14%,13%,1%,3%
CC(C)(C)C(=O)[C@@H]1[C@@H]2C(=O)N(C3CCCCC3)C(=O)[C@@H]2[C@H]2c3ccccc3C=CN12,-3%,27%,27µM*,23µM*,?,9%
O=C(c1ccco1)N1N=C(c2ccccc2)CC1c1ccc2nccnc2c1 (stereo not drawn),-4%,-8%,0%,?,?,7%
c1ccc(-c2nc(NCc3cccs3)c3ccccc3n2)cc1,-12%,2%,1%,-14%,?,-3%
O=S(=O)(c1ccc(SCCOc2ccc(Br)cc2)nc1)N1CCCC1,-22%,-15%,-24%,?,16µM*,-8%[56.1 µM]
CC(CNC(=O)c1ccc(CSc2nc3ccncc3n2Cc2ccccc2)cc1)c1ccccc1 (stereo not drawn),-7%,20%,·,?,?,5%
CC(=O)Nc1cccc(-c2csc(Nc3ccc(Cl)cn3)n2)c1,-4%,-5%,-2%,23µM*,?,5%
Cc1ccc(OCC(=O)Nc2ccc3nc(SCC(=O)Nc4ccc(C)cc4C)sc3c2)cc1,-12%,0%,·,?,?,5%
CN(C)S(=O)(=O)N1CCCC(C(=O)c2ccc(-c3ccccc3)cc2)C1 (stereo not drawn),-17%,-18%,-9%,?,23µM*,-2%
Cc1ccc(C)c(C(=O)Cn2ncc(Cl)c(Cl)c2=O)c1,-11%,-7%,-13%,5.8µM*,3.3µM*,7%
CC(=O)NC1[C@H]([C@H](O)[C@H](O)CO)OC(C(=O)O)=C[C@H]1N=C(N)N (stereo partly drawn),-20%,3%,·,·,·,6%
Cc1ccccc1OCC(=O)Nc1ccc2[nH]c(=O)sc2c1,1%,-9%,·,?,16µM*,2%
NC(c1csc(Nc2ncccn2)n1)C1CCCCC1 (stereo not drawn),·,·,-8%,?,?,·
CC(C)NC(=O)c1cc(C2CCCCN2S(=O)(=O)c2ccccc2)on1 (stereo not drawn),·,·,-8%,-26%,-26%,·
COc1ccc(Cl)c2c1[nH]c1nc(SCc3ccccn3)nnc12,-14%,18%,-9%,?,26µM*,0%
COc1cccc(C(=O)NCC(=O)N2CCN(c3ccc(C(F)(F)F)cn3)CC2)c1,-23%,-5%,-5%,7.3µM*,4.1µM*,-1%
Cc1nnc(NC(=O)CC(CN(C)S(=O)(=O)c2ccccc2)c2ccccc2)s1 (stereo not drawn),0%,-28%,-7%,-14%,-21%,0%
O=C(Cc1ccc(Cl)cc1)Nc1cc(Cl)ccn1,·,-15%,-1%,-2%,-6%,·
CC(C)c1ccccc1-n1c(SCC(=O)N2CCN(c3ccccc3)CC2)nnc1-c1cccnc1,79%,2%,-7%,16µM*,23µM*,-2%
COc1ccc(-c2csc3ncnc(N4CCN(c5cccc(C)c5C)CC4)c23)cc1,10%,-11%,-11%,15µM*,?,6%[56.1 µM]
Nc1nc2n(n1)C(=O)CC(c1ccccc1)N2 (stereo not drawn),-2%,5%,27µM*,-24%,-24%,4%
SMILES,GCN5L2 inh,VDR inh,PLK1 PBD inh,DT40 TDP1 CPT,DT40 TDP1 no CPT,TDP1 block
FC(F)(F)c1ccccc1-c1ccc2ncnc(NCCN3CCOCC3)c2c1,-2%,-18%,·,?,?,·
COc1ccc(S(=O)CC(=O)Nc2ccc(Cl)cc2Cl)cc1 (stereo not drawn),0%,-28%,-7%,-5%,-18%,3%
Cc1cc(C)nc(OC(=O)c2c(Cl)cc(Cl)cc2Cl)n1,-3%,-20%,-4%,7%,-22%,3%
CCc1ccccc1NC(=S)NNC(=O)c1ccccc1Cl,-13%,10%,6%,6.5µM*,5.8µM*,8%
Cc1ccc(SCCC(=O)N/N=C/c2ccccc2O)cc1,-1%,11%,3%,0.65µM*,1.3µM*,3%
COc1ccc(N2CCN(C(=O)CN(c3ccccc3)S(=O)(=O)c3ccc(OC)cc3)CC2)cc1,-6%,7%,-8%,?,21µM*,5%
Cc1cccc(CN2CCN([C@@H](c3ccccc3)c3ccc(Cl)cc3)CC2)c1,-2%[21.4 µM],-13%,·,·,·,7%[56.1 µM]
Cn1c(N)c(S(=O)(=O)NCc2ccccc2Cl)c(=O)n(C)c1=O,-6%,13%,-12%,22%,-44%,11%
Cc1ccc(NC(=O)Nc2c(Cl)cccc2Cl)cn1,-8%,-13%,-6%,?,10µM*,-2%
CN(C)S(=O)(=O)c1ccc(S(=O)(=O)N2CCCC(C(=O)NC3CCCC3)C2)cc1 (stereo not drawn),-5%,-12%,1%,?,2.9µM*,13%
COc1cc2c(cc1OC)C1O[C@](c3ccsc3)(C2)Oc2c1c(=O)oc1ccc(F)cc21,5%[12.7 µM],·,·,·,·,·
CC(=O)Nc1nc(-c2ccccc2)c(-c2ccccc2)s1,·,4%,·,?,?,·
COc1ccc(Cn2c(CO)cnc2SCc2ccc(F)cc2)cc1,-2%,9%,·,?,18µM*,5%
COc1ccc(-c2oc3ncn4nc(COc5ccc(Cl)cc5)nc4c3c2-c2ccc(OC)cc2)cc1,-4%,-1%,·,-25%,-27%,-4%[12.3 µM]
Cc1cc(Nc2ccccc2)n(-c2ccc(Br)cc2)n1,-1%,-1%,?,18µM*,?,-7%
COc1ccccc1/C=N/n1c(N)c(C(=O)NC2CCCCC2)c2nc3ccccc3nc21,-3%,-11%,-1%,?,?,4%
CCOC(=O)C1CCCN(S(=O)(=O)c2cc3[nH]c(=O)c(=O)[nH]c3cc2C)C1 (stereo not drawn),-8%,-8%,-8%,?,-1%,·
